High-throughput results deposited in PubChem BioAssay by National Center for Advancing Translational Sciences (NCATS).
An excerpt weighted towards active compounds, which were near 3% of everything screened.
PLK1 PBD inh = qHTS for Inhibitors of PLK1-PDB (polo-like kinase 1 - polo-box domain): Primary Screen; Serine/threonine-protein kinase PLK1 (Homo sapiens), P53350; Plk1 PBD binding of FITC phosphopeptide, fluorescence polarization; Potency, µM, for the others: max response, negative = inhibition, actives largely listed as inhibitors; 360,000 compounds, 2.8% hits; further: series mostly up to about 57 µM; nearly all actives have a fitted effect of over 65% in size
VDR inhibitor = Inhibitors of the vitamin D receptor (VDR): qHTS; VDR-SRC2-3 peptide fluorescence polarization, 2 h; Potency, µM, without a hit: max response, negative = inhibition, usual class: inhibitors; 400,000 compounds, 0.93% hits; AID 504847, 2011
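Measured by FP: displacement of SRC2-3 coactivator peptide from VDR by library compounds, following a two-hour ambient incubation.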
12-LOX inh = Primary qHTS assay for inhibitors of human arachidonate 12S-lipoxygenase (ALOX12): Round 2. purified 12hLO, xylenol orange hydroperoxide absorbance. Polyunsaturated fatty acid lipoxygenase ALOX12 (Homo sapiens), P18054. Potency, µM (top dose mostly 108 µM), for the others: at the top dose activity change, negative = inhibition, most hits filed as inhibitors. 580,000 compounds, 1.1% hits
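Hydroperoxide product was detected by ferrous iron/xylenol orange as the 573 to 405 nm absorbance ratio. Arachidonic acid at 40 uM (final) was turned over for 30 min at room temperature by 150 nM human 12hLO, pH 7.0 Hepes buffer, after 15 min compound preincubation.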
KAT2A inh = qHTS Assay for Inhibitors of GCN5L2; GCN5L2 HAT assay, ThioGlo1 CoA-SH fluorescence; Histone acetyltransferase KAT2A (Homo sapiens), Q92830; 390,000 compounds, 0.21% hits; Potency, µM (doses to about 58.9 µM), for the others: at the highest dose activity change, negative = inhibition, actives largely listed as inhibitors
Target sequence (Q92830 whole entry, looked up): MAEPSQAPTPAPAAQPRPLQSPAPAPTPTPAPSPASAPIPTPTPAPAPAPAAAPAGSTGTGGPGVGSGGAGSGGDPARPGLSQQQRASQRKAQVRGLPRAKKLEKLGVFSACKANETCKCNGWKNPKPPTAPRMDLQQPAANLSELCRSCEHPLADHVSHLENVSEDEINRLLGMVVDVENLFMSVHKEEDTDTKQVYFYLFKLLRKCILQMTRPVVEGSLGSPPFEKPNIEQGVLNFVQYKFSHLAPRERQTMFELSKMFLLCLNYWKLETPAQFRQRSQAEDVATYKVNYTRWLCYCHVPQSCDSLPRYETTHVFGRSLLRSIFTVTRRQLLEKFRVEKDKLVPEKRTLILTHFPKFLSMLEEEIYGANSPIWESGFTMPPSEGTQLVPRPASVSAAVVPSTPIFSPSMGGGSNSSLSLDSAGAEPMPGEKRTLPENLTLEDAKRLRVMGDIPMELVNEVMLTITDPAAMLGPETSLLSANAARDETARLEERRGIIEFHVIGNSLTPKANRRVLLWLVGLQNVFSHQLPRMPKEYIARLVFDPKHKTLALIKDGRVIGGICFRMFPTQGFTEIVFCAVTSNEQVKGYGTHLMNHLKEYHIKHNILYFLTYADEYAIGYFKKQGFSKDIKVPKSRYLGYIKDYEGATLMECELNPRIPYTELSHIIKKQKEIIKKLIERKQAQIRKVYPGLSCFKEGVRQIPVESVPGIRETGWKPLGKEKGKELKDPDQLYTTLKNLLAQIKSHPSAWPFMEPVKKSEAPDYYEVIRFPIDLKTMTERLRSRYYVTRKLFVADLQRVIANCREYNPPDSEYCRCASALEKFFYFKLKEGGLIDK
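qHTS, 1536-well. 20nM enzyme, pH 7.5 HEPES/EDTA/Tween-20 buffer; 15 min compound preinc., RT. Start: 75uM H3(1-25), 70uM AcCoA, 50uM ThioGlo1. Read Ex340/Em540 at t=0 (autofluorescence flag) and t=20 min.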
* marks the source's active call; other numbers are inactive results; ? = inconclusive; . = not tested or not shown; [ ] = another dose, or the depositor's remark. The call rests on the fitted dose curve; in most records, active means well fitted curve in the direction sought with a large enough effect; inconclusive means small, poorly fitted or top-dose-only effect, or another doubt; inactive means no such curve, though single readings can be large; an effect the other way counts as inactive or inconclusive. On the % scale 0 is the no-effect control and ±100 the full control effect; potency means the concentration at half of the fitted maximal effect.

SMILES	PLK1 PBD inh	VDR inhibitor	12-LOX inh	KAT2A inh
Cc1ccc(CNC(=O)Cc2nc3nc(C)cc(C)n3n2)cc1	0%	-2%	13%	3%
Cc1ccc(C(=O)N2CCC3(CC2)NC(=O)N(c2ccccc2)N3)cc1F	.	.	4µM*	.
Cn1c(COc2cc(Cl)ccc2Cl)n[nH]c1=S	.	.	50µM*	.
Cc1ccc(S(=O)(=O)N2CCN(C(=O)Cc3c(C)nn(C)c3C)CC2)cc1	.	.	27%	.
Cc1ccc(-c2cn3c(n2)CO[C@@H](CNCc2ccc(Cl)cc2)C3)cc1	.	.	13µM*	.
O=C(NCc1ccco1)C1CCCN1C(=O)Nc1cccc(Cl)c1 (stereo unspecified)	3%	-3%	?	2%
CC(CCc1ccccc1)NC(=O)N1CCN(S(=O)(=O)c2ccc(F)cc2)CC1 (stereo unspecified)	.	.	10%	.
COc1ccc(NC(=O)c2cc3c(n2C)CCN(Cc2ccc(F)cc2)C3)cc1	.	.	18µM*	.
O=C(NCCn1cccc1-c1nc(-c2ccc3c(c2)OCO3)no1)c1ccc2c(c1)OCO2	.	.	30%	.
CCc1ccc(NC2CC(=O)N(CCc3ccc(OC)c(OC)c3)C2=O)cc1 (stereo unspecified)	27µM*	?	7%	-1%
COc1ccc(OC)c(S(=O)(=O)N2CCC(c3ncc(C)n3C(C)C)C2)c1 (stereo unspecified)	.	.	50%	.
CCCC(=O)C1=C(c2ccccc2)C(C#N)(C#N)C(C#N)=C1N	7.5µM*	?	?	-8%
N#Cc1ccc2c(=O)n(-c3ccccc3)sc2c1	3µM*	.	0.45µM*	.
COc1cc(/C=C2\C(=N)N3N=C(N4CCOCC4)SC3=NC2=O)ccc1OC(=O)c1ccccc1	27µM*	?	-19%	-30%
O=C(O)c1cc(-c2ccco2)nc2cc3ccccc3cc12	?	?	20µM*	-12%
Cc1ccc(NC(=O)CN2C(=O)N/C(=C/c3ccc(C)o3)C2=O)cc1	3%	?	35µM*	?
COc1cccc(Oc2coc3cc(OC(=O)c4ccco4)ccc3c2=O)c1	.	.	-4%	.
Cc1ccc(NC(=S)NNC(=S)NNc2ccccc2)cc1C	?	.	40µM*	.
CCc1ccccc1NC(=O)c1sc2nc(C)cc(C)c2c1N	24µM*	?	-14%	-8%
O=c1n(-c2ccc(C(F)(F)F)cc2)nc2n1CCN(Cc1ccc(F)cc1)C2	.	.	17%	.
OCCOCCn1c(-c2ccccc2)nc(=S)c2c1CCCC2	-37%	-14%	40µM*	-2%
NC(=O)c1ccc(NC(=O)Cn2ccc3ccc(Cl)cc32)cc1	.	.	4%	.
O=C(CN1C(=O)N/C(=C\c2ccccc2OCc2ccc(C(=O)O)cc2)C1=O)Nc1ccccc1F	?	-6%	1%	-12%
Cc1ccc(Sc2cnc(N)nc2C)cc1	27µM*	-15%	1%	1%
CCCCCCNC(=O)N[C@@H](C(=O)NCCC[C@H]1CN2C(=NC[C@@H]2Cc2ccccc2)N1CCc1cccc(OC)c1)C(C)C	1.5µM*	?	.	40µM*
SMILES	PLK1 PBD inh	VDR inhibitor	12-LOX inh	KAT2A inh
Cc1ccc(C2CC(=O)N3CN(Cc4ccccc4)CSC3=C2C#N)cc1 (stereo unspecified)	.	.	5.6µM*	.
CCCNC(=O)CNC(=O)C1=NN(C)C(=O)CC1	.	.	-6%	.
CC(C)CCN1C(=O)c2ccc(C(=O)Nc3ccccc3C(=O)O)cc2C1=O	-23%	-16%	-1%	-17%
O=S(=O)(Nc1ccc(-c2ccc3nncn3n2)cc1)c1cc(F)ccc1F	-1%	-13%	-1%	0%
CN(C)c1ccc(/C=C/c2cc[n+](C)cc2)cc1	29%	-27%	1µM*	-14%
Cc1cccc(-n2c(O)c(C=Nc3ccc4c(c3)OCO4)c3ccccc3c2=O)n1	-23%	-2%	0%	-3%
CC(=O)Nc1sc(C)c(C)c1C#N	.	.	-20%	.
CCCCN(C)C(=O)C1CCN(Cc2cccc(OCc3ccccc3)c2)CC1	-7%	-5%	5.6µM*	1%
COc1ccc(N2CCN(C(=O)Cc3ccc(OC)c(OC)c3)CC2)cc1	24µM*	?	-23%	-9%
Cn1cc(Cl)c(C(=O)NC(=S)Nc2sc3c(c2C#N)CCCCC3)n1	12µM*	?	3%	-11%
CCOc1nc(NC2CCCC2)nc(N2CCC(C)CC2)n1	19µM*	79µM*	-2%	-25%
O=C(CCC[C@@H]1[C@H]2CCCN3CCC[C@@H](CN1C(=O)CCc1ccccc1)[C@@H]23)N1CCOCC1	.	.	32%	.
CC(=O)NC1C(=O)N(Cc2ccccc2)c2ccc(Br)cc21 (stereo unspecified)	27µM*	?	6%	-14%
CCC1Nc2ncnc(N3CCOCC3)c2N(Cc2ccc(OC)cc2)C1=O (stereo unspecified)	27µM*	79µM*	5%	1%
COc1ccccc1Nc1ncnc2c1cnn2-c1cccc(Cl)c1	.	.	3%	.
O=C(COc1ccccc1[N+](=O)[O-])OCCCOC(=O)COc1ccccc1[N+](=O)[O-]	-9%	-14%	-2%	-4%
O=C(CCC(=O)N1CCC(c2noc3ccc(F)cc23)CC1)N1CCOCC1	.	.	8%	.
COCCN(C(=O)CSc1nnc(C)n1Cc1ccccc1)c1c(N)n(Cc2ccccc2)c(=O)[nH]c1=O	27µM*	-1%	.	-3%
Cc1ccc(C(=O)NC2CC2)cc1S(=O)(=O)N1CCCC1	.	.	-12%	.
CCc1nnc(NC(=O)C(NS(=O)(=O)c2ccc3c(c2)OCCO3)C(C)C)s1 (stereo unspecified)	-15%	2%	35µM*	1%
Cc1cc(NC(=O)c2cc(-c3ccc(C)s3)nc3ccccc23)no1	-11%	-25%	?	28µM*
O=C(CCc1ccccc1)NNC(=S)NC(=O)c1ccccc1	27µM*	-14%	?	-21%
O=c1cc(CSc2n[nH]c(-c3ccncc3)n2)nc2sccn12	-11%	8%	0%	-2%
Cc1cc(NS(=O)(=O)c2ccc(Nc3nc(-c4sc(C)nc4C)cs3)cc2)no1	.	.	.	-2%
O=C(NNC(=O)c1ccccc1OCC1CCCO1)c1cc2ccccc2cc1O (stereo unspecified)	.	.	-22%	.
OC1CN(Cc2ccccc2)CCN(c2nc(-c3ccccc3)no2)C1 (stereo unspecified)	.	.	-2%	.
CCOC(=O)c1sc(NC(=S)NC(=O)C2CC2)cc1C	6%	-12%	-4%	-10%
CCCCc1ccc(-c2csc(/C(C#N)=C/c3ccc(-c4ccccc4)cc3)n2)cc1	.	.	6%	.
